An excerpt weighted towards active compounds, which were near 21% of everything screened.
Cycloheximide cs: Cycloheximide Counterscreen for Small Molecule Inhibitors of Shiga Toxin; actives 12% (n = 300,000); max response, %; cell reporter, cycloheximide protein synthesis inhibition counterscreen; in the data active = max response mostly above about 13%, no sharp cut-off; inactive = mostly below about 14%; also: read at 38.3 µM for the half of the compounds with a filed dose
Pf growth 96h: Primary qHTS for delayed death inhibitors of the malarial parasite plastid, 96 hour incubation; P. falciparum luciferase reporter growth, 96 h; Potency, µM (top dose mostly 28.7 µM), usual class: inhibitors; actives 6.9% (n = 320,000); AID 504834, 2011; active = well fitted inhibition curve with a large enough effect; inconclusive = small, poorly fitted or top-dose-only effect, or another doubt; inactive = no such curve, though single readings can be large or run the other way
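P. falciparum expressing integrated firefly luciferase grown in erythrocytes (2% hematocrit, 0.05% parasitemia final) with compounds for 96 hours at 37 C, 5% CO2. Growth inhibition read as loss of luminescence after adding luciferase detection reagent.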
Pf growth 48h: Primary qHTS for delayed death inhibitors of the malarial parasite plastid, 48 hour incubation | AID 504832, 2011 | Potency, µM (doses to about 28.7 µM), most hits filed as inhibitors | P. falciparum luciferase growth in erythrocytes, 48 h | actives 5.9% (n = 310,000); active = well fitted inhibition curve with a large enough effect; inconclusive = small, poorly fitted or top-dose-only effect, or another doubt; inactive = no such curve, though single readings can be large or run the other way
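Cell-based growth assay: transgenic P. falciparum expressing firefly luciferase, cultured in red cells within RPMI 1640 containing 0.5% w/v Albumax, 24 mM bicarbonate and gentamycin. A drop in luciferase activity indicates inhibition.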
NS1 function inh: qHTS Assay for Inhibitors of Influenza NS1 Protein Function. actives 0.4% (n = 270,000). Potency, µM (titrated, usually from 46.1 µM); also: actives are rising curves; nearly all actives have a fitted effect of over 50% in size
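S. cerevisiae expressing influenza A NS1, grown in glucose, washed, then diluted 1:100 into pH 6.0 -URA galactose medium with 23 nl compound. Growth recovery read as OD600; NS1-free strain serves as control.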
SARS PLP yeast: qHTS of Yeast-based Assay for SARS-CoV PLP | AID 485353, 2010 | S. cerevisiae expressing SARS-CoV PLpro, growth rescue | actives 0.19% (n = 330,000) | Potency, µM (series often up to 32.9 µM), hits mostly activators; also: nearly all actives have a fitted effect of over 55% in size
Shiga toxin inh: A qHTS for Small Molecule Inhibitors of Shiga Toxin; inhibition, % at 38.7 µM; Vero cells, Shiga toxin protein synthesis inhibition reporter; AID 2315, 2010; actives 9.2% (n = 290,000); in the data active = inhibition mostly above about 28%, no sharp cut-off; inactive = mostly below about 43%
Large screens that a line does not name were inactive. Unless noted, calls follow the shape of the full dose curve.

COc1cccc(Oc2c(C)oc3c(CN4CCCC4)c(O)ccc3c2=O)c1	none
COc1ccc([C@H]2CC(=O)C=C(c3ccc(F)cc3OCc3ccccc3)C2)cc1	Pf growth 48h inconclusive (no result: Cycloheximide cs, NS1 function inh, Shiga toxin inh)
CCOC(=O)N1CCN(C(=O)C(=O)c2cn(CC(=O)N3CCCCCC3)c3ccccc23)CC1	Pf growth 96h 12µM, Pf growth 48h 12µM
COCCn1c(SCC(=O)Nc2ccc(Cl)c(S(=O)(=O)N(C)C)c2)nc2ccccc21	Pf growth 48h 12µM (no result: Pf growth 96h)
CCN(CC)S(=O)(=O)c1ccc(NN=C2CCN(C)CC2)c([N+](=O)[O-])c1	Pf growth 96h inconclusive (no result: NS1 function inh)
O=C(CSc1nnc(Cc2ccsc2)o1)c1ccccc1	Cycloheximide cs 21
Cc1ccccc1-n1c(O)c(/C=C2/C(c3ccccc3)=Nc3ccccc32)c(=O)[nH]c1=O	Cycloheximide cs 54.2, Pf growth 48h 11.7µM, Shiga toxin inh 85.6
FC(F)(F)c1cc(-c2ccccn2)nc2cc(-c3ccccc3)nn12	Pf growth 96h inconclusive
O=P(OCC1CC1)(c1ccccc1)c1ccccc1	Pf growth 96h inconclusive
O=C(Nc1cccc(S(=O)(=O)NC2=NCCC2)c1)c1ccccc1OC(F)F	none (no result: Cycloheximide cs, NS1 function inh, Shiga toxin inh)
COc1ccc(-c2ccc(C3C4C=CCC(C)C4C(=O)N3Cc3ccccc3)c(F)c2)cc1C (centres undefined)	none (no result: Pf growth 96h, Pf growth 48h, NS1 function inh, SARS PLP yeast)
C=CCn1c(SCC(=O)c2cccs2)nc2sc(CC)cc2c1=O	none (no result: Pf growth 48h)
Cc1ccccc1NC(=S)Nn1cnnc1	none
CC(=O)Nc1ccc(C(=O)OCC(=O)Nc2c(F)cccc2F)cc1	none
CCCCc1cn([C@@H](CCCCNC(=O)OC(C)(C)C)C(=O)N2CCN(C(=O)OC(C)(C)C)CC2)nn1	Pf growth 96h 10.4µM, Pf growth 48h 14.7µM
Cc1cc(NC(=O)CN2CCN(c3ccc(O)cc3)CC2)no1	Pf growth 96h 9.3µM, Pf growth 48h inconclusive
COc1ccc(CN(CC2CCCO2)C(=O)c2cc3sccc3n2C)c(OC)c1 (centres undefined)	Pf growth 48h inconclusive
O=[N+]([O-])c1ccc(Cl)c(NC(=S)N2CCCC2)c1	Cycloheximide cs 32.6, Shiga toxin inh 49.7
COc1ccc(CCNC(=O)CC(c2ccccc2)c2cc(C)ccc2O)cc1OC (centres undefined)	Pf growth 48h inconclusive
CCC(CC)C(=O)Nc1cc([N+](=O)[O-])ccc1Cl	Pf growth 96h 7.38µM, NS1 function inh inconclusive
CCOC(=O)Cc1ncccc1C(=O)Nc1ccc(Oc2ccccc2)cc1	Pf growth 96h 12µM, Pf growth 48h 8.3µM (no result: NS1 function inh)
O=C(N/N=C/c1ccc(N2CCOCC2)cc1)C1CC1	Shiga toxin inh 45 (no result: NS1 function inh)
Cc1nnc(NC(=O)c2nc(S(=O)(=O)Cc3ccccc3C)ncc2Cl)s1	Cycloheximide cs 44, NS1 function inh inconclusive, Shiga toxin inh 51
COc1ccc(Cl)cc1C(=O)NNC(=O)c1cc2ccccc2o1	none (no result: Cycloheximide cs, Pf growth 96h, Pf growth 48h, NS1 function inh, Shiga toxin inh)
CC(=O)N1CCN(C(=O)CNC(=O)c2ccc(Br)o2)CC1	none
CC(C)OC(=O)c1cn(Cc2c(F)cccc2F)c2sc(-c3ccc(NC(=O)C(C)C)cc3)c(CN(C)Cc3ccccc3)c2c1=O	none (no result: Pf growth 96h, Pf growth 48h, NS1 function inh, SARS PLP yeast)
COc1ccc(OC(=O)Nc2ccccc2)cc1	Cycloheximide cs 32, Shiga toxin inh 98 (no result: Pf growth 96h)
O=C(Nc1ccc2c(c1)OCO2)O[C@@H]1C[C@H]2CCC(=O)N3CC[C@@H](C1)[C@@H]23	Pf growth 96h inconclusive, Pf growth 48h inconclusive
C=CCNc1nc(N)c([N+](=O)[O-])c(NCc2ccccc2)n1	Pf growth 96h inconclusive
CCCCCCCCNC(=O)c1cnccn1	none
CC(C)c1ccc(NC(=O)Cn2c(=O)oc3ccccc32)cc1	Shiga toxin inh 31.8
CCCC1CC(=O)OC1(C)C(=O)CSc1n[nH]c(-c2ccccc2)n1 (centres undefined)	Shiga toxin inh 66 (no result: SARS PLP yeast)
O=C(Nc1cccc(F)c1)Nc1ccccn1	Cycloheximide cs 49.5, Shiga toxin inh 60.7 (no result: Pf growth 96h)
C[C@](O)(c1ccccc1)c1nccc2ccccc12	none (no result: Cycloheximide cs, Pf growth 96h, Pf growth 48h, SARS PLP yeast, Shiga toxin inh)
O=C(COC(=O)c1ccc(Cl)nc1)Nc1ccc2c(c1)CCC2	none (no result: Cycloheximide cs, Pf growth 96h, Pf growth 48h, NS1 function inh, Shiga toxin inh)
Cc1cc(NC(=O)CSc2nnc(-c3ccc(O)cc3)o2)no1	Cycloheximide cs active, Pf growth 96h inconclusive, Pf growth 48h 6.6µM, Shiga toxin inh 52
CCCc1ccc(Oc2cn[nH]c2-c2ccc(O)c(C)c2O)cc1	Pf growth 96h 10.4µM
CCN1CCN(C(=O)c2ccc3c(c2)N(Cc2ccccc2F)C(=O)c2ccccc2S3(=O)=O)CC1	Pf growth 48h inconclusive
CSc1nnc(NC(=O)c2nc(S(=O)(=O)Cc3ccccc3F)ncc2Cl)s1	Cycloheximide cs 51, Pf growth 96h inconclusive, Shiga toxin inh 36
COc1ccccc1C1=CC(=O)C[C@H](c2ccc(Cl)cc2)C1	Pf growth 96h inconclusive, Pf growth 48h 7.38µM (no result: Cycloheximide cs, NS1 function inh, Shiga toxin inh)
CCOC(=O)C1=C(C)N=c2s/c(=C/c3cccc([N+](=O)[O-])c3O)c(=O)n2C1c1cc(OC)c(OC)c(OC)c1 (centres undefined)	Pf growth 96h inconclusive, Pf growth 48h 1.04µM
CN(c1ccc(C(=O)NCCSCc2ccco2)cc1)S(C)(=O)=O	Cycloheximide cs 29.9, Shiga toxin inh 41.5 (no result: Pf growth 96h)
N#CC(C#N)=C(N)/C(C#N)=C/c1cc(O)c(O)c(O)c1	Pf growth 96h 9.3µM, Pf growth 48h 12µM (no result: Cycloheximide cs, NS1 function inh, SARS PLP yeast, Shiga toxin inh)
O=C(Nc1ccc2c(c1)CCC2)c1cnc(Cl)c(Cl)c1	Cycloheximide cs 67, Shiga toxin inh 103 (no result: NS1 function inh)
CCCCn1c(N)c(N(CC(C)C)C(=O)CSCC(=O)Nc2cccc(C)c2)c(=O)[nH]c1=O	Pf growth 96h inconclusive, Pf growth 48h 12µM (no result: Cycloheximide cs, NS1 function inh, Shiga toxin inh)
Cc1cccc(OCCCC(=O)Nc2ccc(S(=O)(=O)Nc3onc(C)c3C)cc2)c1C	none
O=C(Nc1ccccc1)Nc1ccncc1	Pf growth 96h inconclusive, Pf growth 48h inconclusive, Shiga toxin inh 57.3 (no result: NS1 function inh)
O=C(CSc1nnc(Cc2ccccc2)o1)c1cc(F)ccc1F	none
COc1ccc(N(CC(=O)NCc2ccco2)C(=O)CCC(=O)Nc2ccccn2)cc1	Pf growth 96h inconclusive
O=C(Nc1ccc(Oc2cccnc2)cc1)c1ccccc1F	Cycloheximide cs 26
CCN(Cc1ccccc1)C(=O)c1ccc(N(C)S(=O)(=O)c2ccc(C)cc2)cc1	Pf growth 96h inconclusive, Pf growth 48h 14.7µM (no result: Cycloheximide cs, NS1 function inh, Shiga toxin inh)
Clc1cnc(Nc2cccnc2)c(Cl)c1	none
CCC(C)NC(=O)c1cc(OC)c(OC)c(OC)c1 (centres undefined)	Pf growth 96h 2.33µM
Fc1cccc(/C=N/Nc2ncnc3nc[nH]c23)c1	Cycloheximide cs 83, Pf growth 96h inconclusive, Pf growth 48h inconclusive, Shiga toxin inh 71
CN(Cc1nc2ccccc2n1C)C(=O)c1ccco1	Pf growth 96h 1.65µM

Source: PubChem BioAssay
